Inconclusive results are not listed. A number with no mark means an inactive call. Calls of active or inactive are those of the source. Calls follow the shape of the dose curve; as a rule, active = well fitted inhibition curve with a large enough effect; inconclusive = small, poorly fitted or top-dose-only effect, or effect the other way; inactive = flat fitted curve, though single readings scatter.
target: Ubiquitin carboxyl-terminal hydrolase 2 (Homo sapiens) (UniProt O75604); assay: Ub-rhodamine 110 based assay for inhibitors Ubiquitin-specific Protease USP2a; conditions: USP2a Ub-rhodamine110 cleavage, fluorescence; series mostly up to 38.3 µM; activity change, negative = inhibition: at the top concentration; also: nearly all actives have a fitted effect of over 50% in size
Sequence (O75604 whole entry, looked up): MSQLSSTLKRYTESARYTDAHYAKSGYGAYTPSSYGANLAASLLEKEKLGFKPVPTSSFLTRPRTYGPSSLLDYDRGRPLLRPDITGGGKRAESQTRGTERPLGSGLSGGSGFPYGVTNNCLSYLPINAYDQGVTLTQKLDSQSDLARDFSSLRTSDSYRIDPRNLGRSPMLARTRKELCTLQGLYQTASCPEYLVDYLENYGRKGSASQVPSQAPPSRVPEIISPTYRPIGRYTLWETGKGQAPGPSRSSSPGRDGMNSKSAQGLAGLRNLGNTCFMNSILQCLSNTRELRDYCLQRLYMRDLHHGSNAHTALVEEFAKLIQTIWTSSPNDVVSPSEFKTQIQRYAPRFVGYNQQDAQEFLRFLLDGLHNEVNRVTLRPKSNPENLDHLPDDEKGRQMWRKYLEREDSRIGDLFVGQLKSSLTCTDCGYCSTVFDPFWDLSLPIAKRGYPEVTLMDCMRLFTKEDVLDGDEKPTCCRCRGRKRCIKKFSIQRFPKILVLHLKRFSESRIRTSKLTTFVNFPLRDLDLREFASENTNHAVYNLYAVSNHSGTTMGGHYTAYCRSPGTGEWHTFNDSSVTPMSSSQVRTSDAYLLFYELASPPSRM
How it was run: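 Kinetic fluorescence (485/531 nm) read each minute over 7 min after adding Ub-Rhod110 (150 nM final) to USP2a (5 nM final). The enzyme had 30 min RT exposure to compounds beforehand in Tris pH 8.0 buffer with CaCl2, CHAPS and beta-ME.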
% is scaled to controls: 0 for no effect and ±100 for the full control effect; potency is read from the fitted curve at half-maximal effect.

Q: `CCSc1nc(N2CCCCC2)c2c(c1C#N)CCCC2` was tested. Which “activity change, negative = inhibition” value did it give?
A: -8.51%

Q: `CCc1cc2cccc(C)c2nc1SCC(=O)N1CCN(C(=O)c2ccco2)CC1` was tested. Which “activity change, negative = inhibition” value did it give?
A: -16.4%

Q: How did the Potency turn out when `CCC(C)Cn1c(O)cc2nn(-c3nc4ccccc4s3)c(=O)c-2c1C` (centres undefined) was run?
A: 10 µM (active)

Q: `Cc1cc2c(c(=O)n1CC1CCCO1)C(c1ccco1)C(C#N)=C(N)O2` (centres undefined) was tested. Which “activity change, negative = inhibition” value did it give?
A: 0.369%

Q: For `Cc1ccc(C(=O)c2coc3c2C(=O)C(=O)c2ccccc2-3)cc1`, which “activity change, negative = inhibition” value is on record?
A: -29.4%

Q: How did the “activity change, negative = inhibition” value turn out when `CCCCCCCCCCOC(=O)Cn1c(COc2cccc(C)c2)[n+](C)c2ccccc21` was run?
A: -8.36%

Q: With `CCCCc1ccc(/C=C2/C(=O)ON=C2c2ccccc2)s1` as the molecule, how does the “activity change, negative = inhibition” value read?
A: -9.15%

Q: Which Potency does the source give for `O=C(/C=C/c1ccc(Cl)c([N+](=O)[O-])c1)Nc1ccc(N2CCCC2)cc1` here?
A: 12.6 µM (active)

Q: How did the Potency turn out when `Cc1cccc(N=C2NC(=O)/C(=C/C=C/c3ccco3)S2)c1` was run?
A: 10 µM (active)

Q: For `CCCn1c(NC(=O)c2ccc(Br)cc2)nc2ccccc21`, which “activity change, negative = inhibition” value is on record?
A: 0.793%

Q: For `O=C(Nc1nnc(SCCC2OCCO2)s1)C1CC(=O)N(c2ccc(F)cc2)C1` (centres undefined), which Potency is on record?
A: 7.94 µM (active)

Q: Which “activity change, negative = inhibition” value does the source give for `C(=N\N(c1ccccc1)c1ccccc1)/c1ccccn1` here?
A: -9.06%

Q: `O=C(Nc1ccc(Nc2ccncc2)cc1)c1ccc(Nc2ccnc3ccc([N+](=O)[O-])cc23)cc1` was tested. Which Potency did it give?
A: 7.08 µM (active)

Q: With `O=C1/C(=C/C=C/c2ccco2)SC(=S)N1c1ccc(O)cc1` as the molecule, how does the Potency read?
A: 3.55 µM (active)

Q: With `Cc1cc(C)c(NC(=O)C[N+](C)(C)CC(O)COc2cccc3ccccc23)c(C)c1` (centres undefined) as the molecule, how does the “activity change, negative = inhibition” value read?
A: -7.77%

Q: For `CCOC(=O)C1CCN(CC(O)COc2ccc(C(C)(C)C)cc2)CC1` (centres undefined), which “activity change, negative = inhibition” value is on record?
A: 2.76%

Q: Which “activity change, negative = inhibition” value does the source give for `C#CCOCCOCCOCCNc1nc(N2CCN(C(=O)CCCCCCCCCCNC(=O)Cn3cc(C[C@@H](C)O)nn3)CC2)nc(N2CCN(C(=O)CCCCCCCCCCNC(=O)[C@@H]([C@H](C)CC)n3cc(CCCCCN)nn3)CC2)n1` here?
A: -28.3%

Q: Which “activity change, negative = inhibition” value does the source give for `CCCCC1NC(C(=O)O)CS1` (centres undefined) here?
A: -4.19%

Q: Which “activity change, negative = inhibition” value does the source give for `Cc1nc(NC(C)C)c2cnn(CCc3ccccc3)c2n1` here?
A: -4.79%

Q: With `O=C1CC(Nc2ccc(N3CCOCC3)cc2)C(=O)N1c1cccc(C(F)(F)F)c1` (centres undefined) as the molecule, how does the “activity change, negative = inhibition” value read?
A: -18.5%

Q: `CCCSCCCNC(=O)CC1Oc2ccccc2NC1=O` (centres undefined) was tested. Which “activity change, negative = inhibition” value did it give?
A: -16.1%

Q: With `O=C(NN1C(=O)/C(=C/C=C/c2ccco2)SC1=S)c1ccncc1` as the molecule, how does the Potency read?
A: 10 µM (active)

Q: How did the Potency turn out when `Cc1cc(-c2csc(NC(=O)c3ccc(=O)[nH]c3)n2)c(C)n1Cc1ccccc1` was run?
A: 12.6 µM (active)

Q: How did the Potency turn out when `Cc1ccc([C@H]2C(C(=O)O)=CC[C@@H](c3ccc(Cl)cc3)N2S(=O)(=O)c2ccc(C)cc2)cc1` was run?
A: 11.2 µM (active)

Q: With `CCCCCCCCCCOC(=O)Cn1c(COc2ccc(OC)cc2)[n+](C)c2ccccc21` as the molecule, how does the “activity change, negative = inhibition” value read?
A: -10.1%

Q: `COc1ccc(C(=O)C[N+]2(C)CCOCC2)cc1` was tested. Which “activity change, negative = inhibition” value did it give?
A: -0.2%

Q: How did the “activity change, negative = inhibition” value turn out when `C=CC#CC[N+]1(CC#Cc2ccccc2)CCOCC1` was run?
A: -18.5%

Q: `CC(C)Oc1ccc(C(=O)Nc2ccc(N3CCCC3)cc2)cc1` was tested. Which Potency did it give?
A: 10 µM (active)

Q: For `Cc1ccc(N=C2NC(=O)/C(=C/C=C/c3ccco3)S2)cc1C`, which Potency is on record?
A: 5.01 µM (active)

Q: `Cc1ccc(S(=O)(=O)N2[C@@H](c3ccc(C(C)(C)C)cc3)C(C(=O)O)=CC[C@H]2c2cccc(Cl)c2)cc1` was tested. Which Potency did it give?
A: 5.62 µM (active)

Q: Which “activity change, negative = inhibition” value does the source give for `O=C(C[n+]1cccc(C(=O)N/N=C/c2ccc(Br)cc2)c1)c1ccccc1` here?
A: -2.35%

Q: For `Cc1ccc2c(c1)c1c3n2CCN(C(=O)Cn2c(-c4ccccc4)noc2=O)C3CCC1` (centres undefined), which “activity change, negative = inhibition” value is on record?
A: -9.33%

Q: For `O=C(/C=N/O)NCc1cccnc1`, which “activity change, negative = inhibition” value is on record?
A: -8.44%

Q: Which “activity change, negative = inhibition” value does the source give for `Cn1c2ccccc2c2nnc(SC3CCOC3=O)nc21` (centres undefined) here?
A: 1.37%

Q: `COCc1cc(C)nc(OCC(=O)N/N=C\c2cc(C)n(-c3cccc(C(F)(F)F)c3)c2C)c1C#N` was tested. Which “activity change, negative = inhibition” value did it give?
A: -13.8%

Q: Which “activity change, negative = inhibition” value does the source give for `CCCC(c1nnnn1Cc1ccc(OC)cc1)N1CCC(C(N)=O)CC1` (centres undefined) here?
A: -9.57%

Q: With `CC(=O)c1ccc2c(c1)C1C=CCC1C(C(=O)O)N2` (centres undefined) as the molecule, how does the Potency read?
A: 10 µM (active)

Q: How did the “activity change, negative = inhibition” value turn out when `CC1CCCCC1NC(=O)CSCC(=O)O` (centres undefined) was run?
A: 0.809%

Q: For `CSc1cccc(NC(=O)c2ccccc2N(C)S(C)(=O)=O)c1`, which “activity change, negative = inhibition” value is on record?
A: 1.08%
